Tau fluor cs: counter-screen for tau fibril formation inhibitors; AID 1463; actives 0.93% (n = 280,000); Potency, µM (doses to about 57.7 µM), for the others: at the highest dose activity change, negative = decrease; tau K18 P301L Alexa594 fluorescence, heparin fibrillization; note: potency is the fitted concentration of half-maximal effect; nearly all actives have a fitted effect of over 55% in size
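Human K18 P301L tau (15 uM unlabeled plus 0.24 uM Alexa 594-labeled, final) in 100 mM sodium acetate pH 7 was mixed with compound and 20 uM heparin and incubated 6 hr at 37 C.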
FBPA coupling cs: coupling enzyme interference in Giardia aldolase counter-screen; coupling enzyme system counterscreen, AmpLite Red fluorescence; activity change, negative = inhibition, % at 58.2 µM, hits read low; actives 0.67% (n = 290,000); AID 2472; in the data active = activity change below about -30%
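Activity here indicates interference with the coupling reaction, not aldolase inhibition. Compounds at 57.5 uM final met coupling enzymes for 10 min at RT; substrate and AmpLite Red detection followed, with a 525/598 nm fluorescence read after 20 min.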
G9a inh: G9a (human) methyltransferase inhibition | G9a H3K9 monomethylation, AlphaScreen, 2 h | Potency, µM (top dose mostly 102 µM), for the others: top-dose activity, negative = inhibition, usual class: inhibitors | AID 504332 | actives 8.8% (n = 350,000); note: potency is the fitted concentration of half-maximal effect; nearly all actives have a fitted effect of over 75% in size
Target sequence (Q96KQ7 913-1193 limits assumed): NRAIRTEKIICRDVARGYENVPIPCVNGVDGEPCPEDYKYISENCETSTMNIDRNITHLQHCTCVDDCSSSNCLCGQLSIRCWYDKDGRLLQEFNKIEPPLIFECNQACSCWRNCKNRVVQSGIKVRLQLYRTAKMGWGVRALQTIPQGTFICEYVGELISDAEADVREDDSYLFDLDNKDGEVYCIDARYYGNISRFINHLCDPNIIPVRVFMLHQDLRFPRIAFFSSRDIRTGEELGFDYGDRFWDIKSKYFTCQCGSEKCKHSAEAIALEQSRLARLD
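AlphaScreen detection with an anti-monomethyl H3K9 antibody quantified product after a 2 h room-temperature reaction containing 500 nM biotinylated H3K9 peptide, 20 µM SAM and 20 nM enzyme, which had been preincubated 15 min with compound.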
Tau FP inhib: blocks human tau fibril formation measured by polarization; AID 1468; P10636; Potency, µM (doses to about 57.7 µM), inactives show at the top dose activity, negative = inhibition, actives largely listed as inhibitors; actives 0.39% (n = 280,000); K18 P301L tau heparin fibrillization, Alexa594 FP, 6 h; note: potency is the fitted concentration of half-maximal effect; nearly all actives have a fitted effect of over 55% in size
Target sequence (P10636 561-689 P618L limits assumed): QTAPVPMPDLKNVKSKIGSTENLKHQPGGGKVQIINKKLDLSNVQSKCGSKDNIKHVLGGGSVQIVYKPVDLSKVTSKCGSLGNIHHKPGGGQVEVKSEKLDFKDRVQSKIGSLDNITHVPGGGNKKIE
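Recombinant K18 P301L […], labeled with Alexa 594 at 0.24 uM over 15 uM unlabeled; heparin inducer 20 uM final; 37 C, 6 hr; FP endpoint.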
Tau fibril ThT: tau fibrillization inhibition (ThT binding). P10636. recombinant tau K18 P301L (four-repeat tau fragment), heparin-induced fibrillization, ThT fluorescence. Potency, µM (series often up to 57.4 µM), for the others: top-dose activity, negative = inhibition, usual class: inhibitors. actives 2.1% (n = 270,000); note: potency is the fitted concentration of half-maximal effect; nearly all actives have a fitted effect of over 55% in size
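In this qHTS, human K18 P301L tau is incubated with compound and heparin for 6 hr at 37 C, and Thioflavin T fluorescence then reports fibril load.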
Sfp inh: inhibitors of Bacillus subtilis Sfp phosphopantetheinyl transferase. Q9F4F7. Biochemical Sfp PPTase activity, qHTS. Potency, µM, for the others: largest response in the series, negative = inhibition, usual class: inhibitors. actives 3.5% (n = 310,000). AID 1490;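 note: the enzyme is Sfp with the accession as filed and its product quenches rhodamine fluorescence; potency is the fitted concentration of half-maximal effect; 0% = enzyme reaction without inhibitor and -100% = no enzyme wells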
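Sfp 15 nM + cpd, 15 min RT; start w/ rhodamine-CoA 5 uM, BHQ-2-YbbR 12.5 uM (final); 50 mM Hepes pH 7.6, 10 mM MgCl2, 0.01% NP-40, 0.01% BSA; read 525/598 nm at 0 and 30 min.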
Starred values were filed as active, the others as inactive; ? = inconclusive; . = no result given; ! = not confirmed by another sample; [ ] = another dose, or the depositor's remark. Shown are actives, neighbours in structure and some others; about 11% of the full set was active somewhere. Unless noted, calls come from the whole dose curve; as a rule, active = well fitted curve in the direction sought with a large enough effect; inconclusive = small, poorly fitted or top-dose-only effect, or another doubt; inactive = no such curve, though single readings can be large; an effect the other way counts as inactive or inconclusive. Unless noted, % is set by controls: 0 for no effect and ±100 for the full control effect.

SMILES	Tau fluor cs	FBPA coupling cs	G9a inh	Tau FP inhib	Tau fibril ThT	Sfp inh
CC(C)(C)CC(C)(C)c1ccc(O)cc1	.	.	.	.	.	28%
COc1ccc(/C=C2\C(=O)NC(=O)N(CCC3=CCCCC3)C2=O)c(OC)c1	0%	1	11µM*	2%	3%	56µM*
COc1cccc(CNC(=O)c2cccc(S(=O)(=O)N3CCN(C)CC3)c2)c1	.	2	40µM*	.	.	13%
Cc1cccc(C)c1OCC(=O)Nc1ccc(Cl)cc1C(=O)c1ccccc1	-16%	.	?	-7%	?	.
O=C(CN1CCCCC1c1cccnc1)c1ccccc1 (configuration not stated)	-5%	0	.	-9%	-19%	-25%
NCC(CS(=O)(=O)O)c1ccc(Cl)cc1 (configuration not stated)	7%	.	7%[59 µM]	2%	5%	-9%
C=C(C)C1CCC(C)=CC1c1c(O)cc(O)cc1CCCCC (configuration not stated)	28µM*[quencher]	-7	?	8%	?	-1%
COc1ccc(NC(=O)N2CC3(CCN(C(=O)Oc4ccccc4)CC3)C2)cc1	.	0	-9%[12.7 µM]	.	.	11%
O=[N+]([O-])c1cccc(CN2CCN(Cc3ccc(Br)cc3)CC2)c1	-10%	1	3.5µM*	7%	-14%	?
CCOP(=O)(Cc1cc(C(C)=O)c(C)o1)OCC	-17%	0	8.9µM*	-6%	?	?
N[C@@H](Cn1ccc(=O)c(O)c1)C(=O)O	.	.	10µM*	.	.	.
CCn1cc(C(=O)N[C@@H](C)C(=O)OC)c(=O)c2cc3c(cc21)OCO3	.	0	43%	.	.	2%
Nc1ccc(CCN2CCN(c3cccc(C(F)(F)F)c3)CC2)cc1	-18%	.	40µM*	4%	?	26%
CC[N+](C)(CC)CCCCOc1ccc2c(c1)C(=O)c1cc(OCCCC[N+](C)(CC)CC)ccc1-2	-11%	-1	32µM*	-6%	?	14µM*
CCOc1ccccc1N1CCN(Cc2cccc(OC)c2OC)CC1	3%	-41*	?	11%	-4%	-1%
O=C(OC1Cc2c(O)cc(O)cc2OC1c1cc(O)c(O)c(O)c1)c1cc(O)c(O)c(O)c1 (configuration not stated)	6.3µM*[quencher]	-14	.	18µM*	6.3µM*	18µM*
C[C@]12CC[C@H]3[C@@H](CCC4C[C@H](O)CC[C@@]43C)[C@@H]1CC[C@@H]2O (some centres not stated)	-5%	.	10%[12.7 µM]	8%	-11%	.
CN1CCN(CC#CCOc2ccc(Cl)cc2)CC1	.	-1	11µM*	.	.	?
CN(C)[C@H]1C(=O)C(C(N)=O)=C(O)[C@]2(O)C(=O)C3=C(O)c4c(O)cccc4[C@@](C)(O)[C@H]3C[C@@H]12	.	-10	1%[21.5 µM]	.	.	-12%
O=C(O)/C=C\C(=O)O	.	.	-3%[59 µM]	.	.	.
O=S1(=O)N(CCN2CC=C(c3c[nH]c4cc(F)ccc34)CC2)c2cccc3c2N1CCC3	8.9µM*[quencher]	.	30µM*!	12%	?	.
CCN1CCN(c2cc(N3CCCC3)c(F)cc2[N+](=O)[O-])CC1	-7%	-1	45µM*	7%	?	-13%
NCCCNCCCCNCCCNC(=O)Cc1ccc(O)cc1	-11%[11.6 µM]	3	7%[12.7 µM]	1%[11.6 µM]	-13%[11.5 µM]	18%
CCOc1ccccc1CN1C2CCC1CC(c1ccc(C)cc1)C2 (configuration not stated)	.	2	31%	.	.	7%
COc1cccc(NC(=O)CCc2nc(-c3ccc(C(C)(C)C)cc3)no2)c1	?	.	-22%[59 µM]	-19%	-11%	.
SMILES	Tau fluor cs	FBPA coupling cs	G9a inh	Tau FP inhib	Tau fibril ThT	Sfp inh
CN(C)C1C(=O)C(C(N)=O)=C(O)C2(O)C(=O)C3=C(O)c4c(O)cccc4C(C)(O)C3CC12 (configuration not stated)	.	-19	?	.	.	-1%
CCCCCc1nc2c(c(=O)c3ccccc3n2C)c(=O)n1C1CCCCCC1	-8%	2	-4%	0%	?	40µM*
CCCCC/C=C\C/C=C\C/C=C\C/C=C\CCCC(=O)NC1CC1	-8%	0	69%[59 µM]	1%	?	-10%
O=C(Nc1ccc(Oc2ccc(Cl)cc2)c(Cl)c1)c1cc(I)cc(I)c1O	.	-9	?	.	.	-8%
COc1ccccc1-c1n[nH]c(=S)n1Cc1ccco1	-4%	2	3.5µM*	0%	-7%	20µM*
Fc1ccc(C(OCCN2CCN(CCCc3ccccc3)CC2)c2ccc(F)cc2)cc1	-23%	0	?	-17%	?	12%
Cc1cccc(OCC(=O)N2CCN(Cc3ccc4c(c3)OCO4)CC2)c1	2%	1	10µM*	4%	-1%	-28%
CNC(C)[C@H](O)c1ccccc1 (some centres not stated)	-8%	-1	-44%[2.33 µM]	-4%	-5%	0%
O=c1c2ccccc2nc(CSc2ncnc3nc[nH]c23)n1-c1ccccc1	13%	3	?	1%	1%	50µM*
COc1cc2[nH]c(=O)n(CCCCCC(=O)N3CCN(c4cccc(C(F)(F)F)c4)CC3)c(=O)c2cc1OC	?	.	-28%[59 µM]	-12%	?	.
Cn1c(=O)oc2cc(S(=O)(=O)N3CCCC(C(=O)NCc4ccccc4Cl)C3)ccc21 (configuration not stated)	2%	.	5%[59 µM]	?	2%	.
O=C1/C(=C/c2ccc([N+](=O)[O-])cc2)N2CCC1CC2	-21%	11	11µM*	7%	?	11%
Cc1c(F)c(F)c(COC(=O)C2C(/C=C(\Cl)C(F)(F)F)C2(C)C)c(F)c1F (configuration not stated)	.	1	.	.	.	9%
NC(=O)C1=CN(C2OC(COP(=O)(O)OP(=O)(O)OC[C@H]3O[C@@H](n4cnc5c(N)ncnc54)[C@H](OP(=O)(O)O)[C@H]3O)C(O)C2O)C=CC1 (some centres not stated)	-11%	.	8%	2%	-7%	.
COc1ccc(C[C@@H]2NC[C@H](O)[C@@H]2OC(C)=O)cc1	.	0	11%[21.5 µM]	.	.	9%
